Laboratory results taken from PubChem BioAssay (NCATS).
Where “and” joins values, the source holds several entries; their conditions need not be identical. Equal entries are not always repeated. Inconclusive results are not listed. Calls of active or inactive are those of the source. Unless noted, calls come from the whole dose curve; as a rule, active = well fitted curve in the direction sought with a large enough effect; inconclusive = small, poorly fitted or top-dose-only effect, or another doubt; inactive = no such curve, though single readings can be large; an effect the other way counts as inactive or inconclusive.

Experiments:
[1] = qHTS Assay for Lipid Storage Modulators (AID 1519; calls by dose curve; for activity change, negative = inhibition: % is set by controls: 0 for no effect and ±100 for the full control effect); conditions: Drosophila S3 cells, BODIPY lipid droplet/cell ratio, laser cytometry, cells loaded with oleic acid
In short: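 Cells seeded at 5,000 per well were treated with compounds over a concentration series and loaded with oleic acid (400 uM, as added). Lipid droplet fluorescence (488 nm excitation, 500-530 nm channel) was read by laser-scanning cytometry and normalized to 20 uM Triacsin C.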

[2] = Cytometric Cell-Based qHTS for Inhibitors of the mTORC1 Signaling Pathway in MEF (Tsc2-/-, p53-/-) Cells (AID 2660); conditions: mTORC1 pathway cytometry; series mostly up to 38.3 µM;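 note: Tsc2 and p53 null MEFs carrying empty vector with compound for 24 h; percent of cells above a phospho-rpS6 to PI ratio cutoff in each well; plate controls were DMSO for no effect and rapamycin for full effect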
In short: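 Percent of cells positive for normalized phospho-S6 staining is reported, with the cutoff set from rapamycin (7.5 nM) versus DMSO wells. Tsc2-/-, p53-/- MEFs received compound for 24 hrs.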

[3] = High Content Imaging Cell-Based qHTS for Inhibitors of the mTORC1 Signaling Pathway in MEF (Tsc2-/-, p53-/-) Cells (AID 2666); conditions: at 38.3 µM (top of the series);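 note: percent of cells scored positive for phospho-rpS6 Ser235/236 immunostaining by imaging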
In short: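 Cells were plated, dosed with compound after 24 hrs, and incubated another 24 hrs at 37 degree Celsius. Fixed cells were immunostained for phospho-rpS6 Ser235/236 and counterstained, and the normalized signal was scored as % active cells against rapamycin and DMSO controls.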

[4] = High Content Imaging Cell-Based qHTS for Inhibitors of the mTORC1 Signaling Pathway in MEF Cells (AID 2667); conditions: series mostly up to 38.3 µM;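 note: Tsc2-/- p53-/- MEFs stably re-expressing wild-type Tsc2 exposed 24 h; plate controls were DMSO wells for no effect and rapamycin control wells for full effect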
In short: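 Immunofluorescence for rpS6 phosphorylation in MEFs of Tsc2-/-, p53-/- background rescued with WT Tsc2. Compound exposure lasted 24 hrs. Inhibition was scored against rapamycin-treated control wells.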

[5] = Cytometry Cell-Based qHTS for Inhibitors of the mTORC1 Signaling Pathway in MEF cells (AID 2668); conditions: mTORC1 pathway readout; series mostly up to 38.3 µM;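 note: Tsc2-/- p53-/- mouse embryonic fibroblasts stably re-expressing wild-type Tsc2; percent cells positive for phospho-rpS6 Ser235/236 relative to propidium iodide stain; plate controls were DMSO wells for no effect and 7.5 nM rapamycin control wells for full effect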
In short: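 In MEFs grown in DMEM + 10% FBS, a 24 hrs compound exposure preceded imaging of phospho-rpS6 Ser235/236 by laser-scanning cytometry.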

[6] = target: Ubiquitin carboxyl-terminal hydrolase 2 (Homo sapiens) (UniProt O75604); assay: qHTS Validation Assay for Inhibitors of Ubiquitin-specific Protease USP2a Using CHOP2 as the Reporter (AID 463106); conditions: USP2a cleavage of CHOP2 reporter, enzymatic; series mostly up to 38.3 µM;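 note: plate controls were DMSO for no effect and full inhibition by NEM for full effect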
In short: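 10nM USP2 core + cpd, 30min RT; add 25nM Ub-CHOP2/25nM substrate; 60min RT; FI 485/531nm. Buffer Tris pH 8.0, CaCl2, BME, CHAPS. Norm. to NEM = 100% inhibition; time-zero read flags fluorescent artifacts.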

[7] = Validation of Assay for Modulators of Lamin A Splicing (AID 1459; active = well fitted curve in the direction sought with a large enough effect in the signal ratio; the % refers to the signal ratio;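 note: cells exposed to compound for two days before reading; 0% is about no effect; ratio rise marks activators and ratio drop marks inhibitors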); conditions: Lamin A splicing dual RFP/GFP fluorescence reporter; series mostly up to 9.22 µM
In short: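 Dual-reporter HeLa S3 line (lamin A-EGFP minigene, DsRed2) treated with compounds 48 hrs, 0.5% DMSO final. Endpoint: EGFP/DsRed2 total intensity ratio from laser-scanning microplate cytometry.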

[8] = target: DNA repair nuclease/redox regulator APEX1 (Homo sapiens) (UniProt P27695); assay: qHTS Validation Assay for Inhibitors of the Human Apurinic/apyrimidinic Endonuclease 1 (APE1) (AID 1705;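 note: TAMRA fluorescence gain over two minutes as APE1 cuts a quenched THF abasic duplex; % is set by controls: 0 for no effect and ±100 for the full control effect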); conditions: purified APE1 endonuclease activity, fluorescence, titration; series mostly up to 57.1 µM
In short: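 Substrate: 50 nM final fluorophore/quencher THF-abasic duplex. Enzyme preincubated with compounds 15 min, RT. Progress derived from fluorescence difference, third minus first kinetic read.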

[9] = Counterscreen for APE1 Inhibitors: Fluorescent Dye Displacement Validation Assay (AID 1707); conditions: fluorescent dye displacement from DNA; series mostly up to 57.1 µM;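 note: plate controls were ThO with dsDNA and no compound for no effect and ThO without dsDNA for full effect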
In short: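 ThO 250 nM + dsDNA 50 nM (THF abasic site, 5'-TAMRA), Tris-HCl pH7.5/50mM NaCl/2 mM MgCl2/0.01% Tween-20; compounds pin-transferred; ex 480/em 540 nm endpoint. Neutral = no compound; no-DNA ThO wells = negative control.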

[10] = target: Endonuclease 4 (Escherichia coli (strain K12)) (UniProt P0A6C1); assay: Counterscreen for APE1 Inhibitors: qHTS Validation Assay for Inhibitors of Endonuclease IV (AID 1708); note: % is set by controls: 0 for no effect and ±100 for the full control effect; conditions: E. coli endonuclease IV, DNA cleavage fluorescence; series mostly up to 57.1 µM
In short: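 Enzymatic AP-site incision assay using a double-stranded THF substrate labelled with TAMRA and BHQ-2; released fluorescence signals activity. Enzyme 2 nM, substrate 50 nM, 15 min compound preincubation.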

[11] = qHTS for differential inhibitors of proliferation of Plasmodium falciparum line 7G8 (AID 1815); conditions: Plasmodium falciparum 7G8 proliferation inhibition; series mostly up to 28.7 µM;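 note: parasite growth measured after three days of incubation; plate controls were vehicle wells for no effect and reference inhibitor wells for full effect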
[12] = qHTS for differential inhibitors of proliferation of Plasmodium falciparum line GB4 (AID 1816); conditions: series mostly up to 28.7 µM;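 note: parasite growth measured after 72 h incubation; 0% = vehicle DMSO and -100% = reference inhibitor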
[13] = qHTS for differential inhibitors of proliferation of Plasmodium falciparum line 3D7 (AID 1876);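 note: parasite growth measured after three days of culture; 0% = vehicle wells and -100% = reference inhibitor wells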; conditions: P. falciparum 3D7 proliferation inhibition; series mostly up to 28.7 µM
[14] = qHTS for differential inhibitors of proliferation of Plasmodium falciparum line D10 (AID 1877); conditions: series mostly up to 28.7 µM;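 note: parasites grown with compound for 72 h before DNA staining; plate controls were vehicle wells for no effect and reference inhibitor wells for full effect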
[15] = qHTS for differential inhibitors of proliferation of Plasmodium falciparum line Dd2 (AID 1882); conditions: series mostly up to 28.7 µM;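 note: compound exposure of 72 h on infected erythrocytes; plate controls were DMSO vehicle for no effect and 0.29 µM artemisinin for full effect; nearly all actives have a fitted effect of over 65% in size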
In short: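 SYBR Green I DNA fluorescence read-out, ex 485/em 535 nm. Signals were normalized to 0.29 uM artemisinin and DMSO wells, then corrected using vehicle-only plates flanking each stack. Parasite growth ran 72 h in erythrocytes before lysis.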

[16] = qHTS for differential inhibitors of proliferation of Plasmodium falciparum line W2 (AID 1883); conditions: series mostly up to 28.7 µM;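 note: parasites grown with compound for 72 h before lysis and staining; 0% = vehicle wells and -100% = control inhibitor wells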
[17] = qHTS for differential inhibitors of proliferation of Plasmodium falciparum line HB3 (AID 1886); conditions: series mostly up to 28.7 µM;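 note: parasites grown with compound for 72 h before SYBR Green readout; plate controls were vehicle for no effect and reference inhibitor for full effect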
[18] = target: Ferritin light chain (Equus caballus) (UniProt P02791); assay: qHTS Validation Assay for Identification of Novel General Anesthetics (AID 2323); conditions: horse apoferritin, anesthetic-site fluorescent probe displacement; series mostly up to 76.9 µM; note: % is set by controls: 0 for no effect and ±100 for the full control effect
In short: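 Normalized fluorescence response, scaled between free 1-AMA and 1-AMA/apoferritin complex, fitted to a four-parameter Hill equation for concentration-effect values. Binding mix: 10 uM horse-spleen apoferritin, 50% saturated 1-AMA in PBS; read 380/535 nm after 10 min.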

[19] = target: ATP-dependent DNA helicase Q1 (Homo sapiens) (UniProt P46063); assay: qHTS Validation Assay for Inhibitors of RecQ-Like Dna Helicase 1 (RECQ1) (AID 2353); conditions: recombinant RECQ1 helicase DNA unwinding assay; series mostly up to 25.6 µM;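 note: plate controls were DMSO vehicle for no effect and enzyme-free control for full effect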
In short: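 50 nM RECQ1T1 preincubated 15 min with compound in Tris pH 8.0 buffer with MgCl2, DTT, Tween-20 and 2.5 ug/ml poly(dI-dC); started with 200 nM TAMRA/BHQ-2 forked duplex and 2 mM ATP. Unwinding read as fluorescence (525/598 nm), two reads 2 h apart.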

[20] = Validation screen for small molecules that induce DNA re-replication in MCF 10A normal breast cells (AID 463097); conditions: MCF 10A cells, DNA re-replication phenotype imaging; series mostly up to 46.1 µM; note: 0% is about no effect; nearly all actives have a fitted effect of over 60% in size
In short: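 Following 48 hr compound incubation (37 C, 5% CO2), MCF 10A cells receive Hoechst for 40 min at 37 C. Nuclei are then scanned (excitation 405 nm, emission 500-530 nm) for total fluorescence intensity.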

[21] = measured here: cell count channel max response
[22] = measured here: lipid channel max response

Ubiquitin carboxyl-terminal hydrolase 2 (Homo sapiens), sequence (O75604 whole entry, looked up): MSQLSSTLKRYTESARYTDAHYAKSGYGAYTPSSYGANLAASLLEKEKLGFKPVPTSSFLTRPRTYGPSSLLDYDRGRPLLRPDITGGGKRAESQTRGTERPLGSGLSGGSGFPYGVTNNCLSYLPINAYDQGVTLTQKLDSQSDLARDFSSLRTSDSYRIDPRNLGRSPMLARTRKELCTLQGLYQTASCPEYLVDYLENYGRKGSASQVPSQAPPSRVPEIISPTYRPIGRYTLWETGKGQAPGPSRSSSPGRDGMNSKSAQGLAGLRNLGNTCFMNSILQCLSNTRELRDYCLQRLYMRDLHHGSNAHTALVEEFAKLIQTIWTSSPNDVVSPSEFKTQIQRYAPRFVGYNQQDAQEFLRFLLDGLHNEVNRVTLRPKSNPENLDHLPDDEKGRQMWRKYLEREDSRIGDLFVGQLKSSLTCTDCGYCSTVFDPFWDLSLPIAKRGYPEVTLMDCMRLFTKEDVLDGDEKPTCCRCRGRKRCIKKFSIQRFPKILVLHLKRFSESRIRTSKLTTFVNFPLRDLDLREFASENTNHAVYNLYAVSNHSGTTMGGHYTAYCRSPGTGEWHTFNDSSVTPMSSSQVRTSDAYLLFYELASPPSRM
DNA repair nuclease/redox regulator APEX1 (Homo sapiens), sequence (P27695 whole entry, looked up): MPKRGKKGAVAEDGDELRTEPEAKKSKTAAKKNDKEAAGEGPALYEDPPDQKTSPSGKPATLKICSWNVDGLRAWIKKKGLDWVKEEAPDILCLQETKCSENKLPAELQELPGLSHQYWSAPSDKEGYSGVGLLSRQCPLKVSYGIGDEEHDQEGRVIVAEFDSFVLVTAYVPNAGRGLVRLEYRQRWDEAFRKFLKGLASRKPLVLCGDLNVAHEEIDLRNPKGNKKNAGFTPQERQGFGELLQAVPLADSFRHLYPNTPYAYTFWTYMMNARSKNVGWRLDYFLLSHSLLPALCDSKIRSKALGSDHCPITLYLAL
Ferritin light chain (Equus caballus), sequence (P02791 2-175 limits assumed): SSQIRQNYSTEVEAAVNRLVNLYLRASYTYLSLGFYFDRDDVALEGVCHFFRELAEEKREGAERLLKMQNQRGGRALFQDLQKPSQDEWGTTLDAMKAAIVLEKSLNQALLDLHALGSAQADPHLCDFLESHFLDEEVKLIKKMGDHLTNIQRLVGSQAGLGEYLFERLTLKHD
ATP-dependent DNA helicase Q1 (Homo sapiens), sequence (P46063 whole entry, looked up): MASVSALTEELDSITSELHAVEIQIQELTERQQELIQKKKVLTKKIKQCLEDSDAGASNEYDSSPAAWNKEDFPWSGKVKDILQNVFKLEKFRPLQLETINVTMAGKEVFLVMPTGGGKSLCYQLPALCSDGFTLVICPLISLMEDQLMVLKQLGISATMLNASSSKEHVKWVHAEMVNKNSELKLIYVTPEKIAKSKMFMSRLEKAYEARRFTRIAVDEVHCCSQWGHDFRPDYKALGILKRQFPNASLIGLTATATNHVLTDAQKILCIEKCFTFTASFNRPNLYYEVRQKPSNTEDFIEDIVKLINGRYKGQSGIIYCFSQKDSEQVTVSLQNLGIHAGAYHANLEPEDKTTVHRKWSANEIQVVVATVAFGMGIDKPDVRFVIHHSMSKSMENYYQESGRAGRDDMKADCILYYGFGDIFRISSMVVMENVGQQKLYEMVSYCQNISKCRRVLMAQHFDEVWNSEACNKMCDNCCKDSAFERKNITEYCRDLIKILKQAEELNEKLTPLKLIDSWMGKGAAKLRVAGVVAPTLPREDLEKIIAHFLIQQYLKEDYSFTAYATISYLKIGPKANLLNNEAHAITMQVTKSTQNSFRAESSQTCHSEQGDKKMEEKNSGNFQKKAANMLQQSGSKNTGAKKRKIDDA

CCC(c1ccc(O)cc1)C(CC)c1ccc(O)cc1 (stereo not given)
activity change, negative = inhibition ([1]; at 57.5 µM (top of the series)): 9.03% (inactive)
max response [1, 21]: 10.5%
max response [1, 22]: 25.1%

OC(c1cc(C(F)(F)F)nc2c(C(F)(F)F)cccc12)C1CCCCN1 (stereo not given)
activity change, negative = inhibition ([1]; at 57.5 µM (top of the series)): 2.49% (inactive)
max response [1, 21]: 6.15%
max response [1, 22]: 10.3%

COc1ccc2ccc(=O)oc2c1CC=C(C)C
activity change, negative = inhibition ([1]; at 57.5 µM (top of the series)): 9.52% (inactive)
max response [1, 21]: 4.48%
max response [1, 22]: 16.7%

CS(=O)(=O)c1ccc(C2=C(c3ccccc3)C(=O)OC2)cc1
activity change, negative = inhibition ([1]; at 57.5 µM (top of the series)): 14.5% (inactive)
max response [1, 21]: 15.3%
max response [1, 22]: 35.2%

CN(C)CCN(Cc1ccc(Cl)cc1)c1ccccn1
activity change, negative = inhibition ([1]; at 25.7 µM (top of the series)): -3.62% (inactive)
max response [1, 21]: -9.2%
max response [1, 22]: -15.8%

CC1(C)OC2CC3C4CC(F)C5=CC(=O)C=CC5(C)C4C(O)CC3(C)[C@]2(C(=O)CO)O1 (stereo not given in full)
activity change, negative = inhibition ([1]; at 57.5 µM (top of the series)): 6.59% (inactive)
max response [1, 21]: 10.6%
max response [1, 22]: 23.9%

CN[C@H]1[C@@H](O[C@@H]2[C@H](O[C@@H]3[C@@H](O)[C@@H](O)[C@@H](N=C(N)N)[C@@H](O)[C@@H]3N=C(N)N)O[C@H](C)[C@@]2(O)C=O)O[C@@H](CO)[C@@H](O)[C@H]1O
activity change, negative = inhibition ([1]; at 25.7 µM (top of the series)): -5.41% (inactive)
max response [1, 21]: 12.5%
max response [1, 22]: 7.05%

Cc1cc2nc3c(=O)[nH]c(=O)nc-3n(CC(O)C(O)C(O)CO)c2cc1C (stereo not given)
activity change, negative = inhibition ([1]; at 25.7 µM (top of the series)): 0.295% (inactive)
activity change, negative = inhibition ([1]; at 57.5 µM (top of the series)): 10.9% (inactive) and -20.1% (inactive)
max response [1, 21]: 2.32% and -7.87% and -11.2%
max response [1, 22]: 0.677% and 3.75% and -34%

C[C@H]1O[C@@H](n2cc(F)c(=O)[nH]c2=O)[C@H](O)[C@H]1O
outcome [2]: inactive
outcome [3]: inactive
outcome [4]: inactive
outcome [5]: inactive
outcome [6]: inactive

Nc1ccn([C@@H]2O[C@H](CO)[C@@H](O)[C@H]2O)c(=O)n1
activity change, negative = inhibition ([1]; at 57.5 µM (top of the series)): -3.18% (inactive)
max response [1, 21]: -16.3%
max response [1, 22]: -19.1%

CCNC(=O)[C@H]1O[C@@H](n2cnc3c(N)nc(NCCc4ccc(CCC(=O)O)cc4)nc32)[C@H](O)[C@H]1O
outcome [7]: inactive
activity change, negative = inhibition ([1]; at 57.5 µM (top of the series)): -1.93% (inactive)
max response [1, 21]: -4.53%
max response [1, 22]: -7.25%
outcome [8]: inactive
outcome [9]: inactive
outcome [10]: inactive
outcome [11]: inactive
outcome [12]: inactive
outcome [13]: inactive
outcome [14]: inactive
outcome [15]: inactive
outcome [16]: inactive
outcome [17]: inactive
outcome [18]: inactive
outcome [19]: inactive
outcome [20]: inactive

C=CCc1cccc(C=NNC(=O)CN2CCN(Cc3ccccc3)CC2)c1O
outcome [2]: inactive
outcome [3]: inactive
outcome [4]: inactive
outcome [6]: inactive

NCC1CCC(C(=O)O)CC1 (stereo not given)
activity change, negative = inhibition ([1]; at 25.7 µM (top of the series)): -1.26% (inactive)
activity change, negative = inhibition ([1]; at 57.5 µM (top of the series)): 6.78% (inactive)
max response [1, 21]: -0.272% and 28.1%
max response [1, 22]: -2.41% and 39.3%

CCC(=C(CC)c1ccc(O)cc1)c1ccc(O)cc1
activity change, negative = inhibition ([1]; at 25.7 µM (top of the series)): -5.29% (inactive)
max response [1, 21]: -17.8%
max response [1, 22]: -23.1%

NS(=O)(=O)c1cc(Cl)c(Cl)c(S(N)(=O)=O)c1
activity change, negative = inhibition ([1]; at 25.7 µM (top of the series)): -3.46% (inactive)
max response [1, 21]: -9.93%
max response [1, 22]: -12.7%

CC(NCCc1ccc(O)cc1)C(O)c1ccc(O)cc1 (stereo not given)
activity change, negative = inhibition ([1]; at 57.5 µM (top of the series)): 2.67% (inactive)
max response [1, 21]: 13.6%
max response [1, 22]: 20%

C=C1c2cccc(O)c2C(O)=C2C(=O)[C@@]3(O)C(O)=C(C(N)=O)C(=O)[C@@H](N(C)C)[C@@H]3[C@@H](O)[C@H]12
activity change, negative = inhibition ([1]; at 25.7 µM (top of the series)): 1.55% (inactive)
max response [1, 21]: -8.47%
max response [1, 22]: -6.76%
